In the supplement of paper PMC11732987, “Enantioselective OTUD7B fragment discovery through chemoproteomics screening and high-throughput optimisation” (Communications Chemistry, 2025):

Tests used:
Experiment in all cases: log2 ratio of Biotin-Ahx-Ub-VS probe labelling (fragment/DMSO); higher = less target engagement (more negative = stronger competition), active = hit call of the paper (q ≤ 0.05, log2 ratio ≤ -1)
Conditions in all cases: compound concentration: 200 uM; treatment time: 3 h
USP19 = biological target: T1, USP19 (UniProt O94966)
T1 sequence (whole entry): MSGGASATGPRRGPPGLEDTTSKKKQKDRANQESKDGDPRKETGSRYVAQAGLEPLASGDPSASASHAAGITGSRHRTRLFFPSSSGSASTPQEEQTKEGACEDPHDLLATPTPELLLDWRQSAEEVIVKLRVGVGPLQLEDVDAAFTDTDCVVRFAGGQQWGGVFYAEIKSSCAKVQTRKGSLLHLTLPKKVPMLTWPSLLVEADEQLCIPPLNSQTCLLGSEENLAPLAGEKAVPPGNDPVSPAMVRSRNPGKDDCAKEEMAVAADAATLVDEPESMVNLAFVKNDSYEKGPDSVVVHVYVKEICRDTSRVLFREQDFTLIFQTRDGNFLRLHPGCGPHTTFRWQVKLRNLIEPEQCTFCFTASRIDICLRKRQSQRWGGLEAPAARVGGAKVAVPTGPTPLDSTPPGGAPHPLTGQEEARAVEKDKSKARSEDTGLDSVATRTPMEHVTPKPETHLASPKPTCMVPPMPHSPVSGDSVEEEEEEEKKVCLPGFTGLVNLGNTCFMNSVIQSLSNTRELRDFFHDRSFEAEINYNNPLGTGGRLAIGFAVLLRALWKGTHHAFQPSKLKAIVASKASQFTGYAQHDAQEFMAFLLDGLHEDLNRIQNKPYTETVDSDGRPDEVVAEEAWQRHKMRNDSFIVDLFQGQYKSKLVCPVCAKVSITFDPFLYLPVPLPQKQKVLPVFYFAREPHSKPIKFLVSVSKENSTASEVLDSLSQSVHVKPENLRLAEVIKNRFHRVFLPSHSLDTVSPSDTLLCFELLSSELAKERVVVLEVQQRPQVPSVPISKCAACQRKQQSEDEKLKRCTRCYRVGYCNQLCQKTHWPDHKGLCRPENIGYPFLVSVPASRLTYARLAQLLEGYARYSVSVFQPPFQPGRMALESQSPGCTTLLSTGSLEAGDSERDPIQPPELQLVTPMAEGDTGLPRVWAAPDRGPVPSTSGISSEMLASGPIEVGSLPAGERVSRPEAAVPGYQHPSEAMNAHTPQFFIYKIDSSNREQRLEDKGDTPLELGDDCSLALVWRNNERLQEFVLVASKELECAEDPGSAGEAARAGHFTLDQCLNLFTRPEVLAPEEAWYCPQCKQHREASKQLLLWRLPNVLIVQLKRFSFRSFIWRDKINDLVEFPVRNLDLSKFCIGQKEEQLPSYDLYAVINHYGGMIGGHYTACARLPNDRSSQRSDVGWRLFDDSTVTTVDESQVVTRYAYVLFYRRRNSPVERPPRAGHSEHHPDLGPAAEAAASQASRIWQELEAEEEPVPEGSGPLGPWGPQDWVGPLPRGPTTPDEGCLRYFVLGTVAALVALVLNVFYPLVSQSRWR
In short: (§1)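 Average log2 ratios of fragment over vehicle were obtained by unpaired t-test from global-median-normalised Spectronaut label-free quantities. Proteins with ≥2 unique peptides were included. HEK293T lysate (495 µg per sample) was treated in triplicate with fragment at 200 µM or vehicle for 3 h, then with Biotin-Ahx-Ub-VS at 0.5 µM final for 1 h, and labelled DUBs were NeutrAvidin-enriched and run by diaPASEF LC-MS/MS.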

USP24 = USP24 (UniProt Q9UPU5)
Chain of USP24 (Q9UPU5 whole entry): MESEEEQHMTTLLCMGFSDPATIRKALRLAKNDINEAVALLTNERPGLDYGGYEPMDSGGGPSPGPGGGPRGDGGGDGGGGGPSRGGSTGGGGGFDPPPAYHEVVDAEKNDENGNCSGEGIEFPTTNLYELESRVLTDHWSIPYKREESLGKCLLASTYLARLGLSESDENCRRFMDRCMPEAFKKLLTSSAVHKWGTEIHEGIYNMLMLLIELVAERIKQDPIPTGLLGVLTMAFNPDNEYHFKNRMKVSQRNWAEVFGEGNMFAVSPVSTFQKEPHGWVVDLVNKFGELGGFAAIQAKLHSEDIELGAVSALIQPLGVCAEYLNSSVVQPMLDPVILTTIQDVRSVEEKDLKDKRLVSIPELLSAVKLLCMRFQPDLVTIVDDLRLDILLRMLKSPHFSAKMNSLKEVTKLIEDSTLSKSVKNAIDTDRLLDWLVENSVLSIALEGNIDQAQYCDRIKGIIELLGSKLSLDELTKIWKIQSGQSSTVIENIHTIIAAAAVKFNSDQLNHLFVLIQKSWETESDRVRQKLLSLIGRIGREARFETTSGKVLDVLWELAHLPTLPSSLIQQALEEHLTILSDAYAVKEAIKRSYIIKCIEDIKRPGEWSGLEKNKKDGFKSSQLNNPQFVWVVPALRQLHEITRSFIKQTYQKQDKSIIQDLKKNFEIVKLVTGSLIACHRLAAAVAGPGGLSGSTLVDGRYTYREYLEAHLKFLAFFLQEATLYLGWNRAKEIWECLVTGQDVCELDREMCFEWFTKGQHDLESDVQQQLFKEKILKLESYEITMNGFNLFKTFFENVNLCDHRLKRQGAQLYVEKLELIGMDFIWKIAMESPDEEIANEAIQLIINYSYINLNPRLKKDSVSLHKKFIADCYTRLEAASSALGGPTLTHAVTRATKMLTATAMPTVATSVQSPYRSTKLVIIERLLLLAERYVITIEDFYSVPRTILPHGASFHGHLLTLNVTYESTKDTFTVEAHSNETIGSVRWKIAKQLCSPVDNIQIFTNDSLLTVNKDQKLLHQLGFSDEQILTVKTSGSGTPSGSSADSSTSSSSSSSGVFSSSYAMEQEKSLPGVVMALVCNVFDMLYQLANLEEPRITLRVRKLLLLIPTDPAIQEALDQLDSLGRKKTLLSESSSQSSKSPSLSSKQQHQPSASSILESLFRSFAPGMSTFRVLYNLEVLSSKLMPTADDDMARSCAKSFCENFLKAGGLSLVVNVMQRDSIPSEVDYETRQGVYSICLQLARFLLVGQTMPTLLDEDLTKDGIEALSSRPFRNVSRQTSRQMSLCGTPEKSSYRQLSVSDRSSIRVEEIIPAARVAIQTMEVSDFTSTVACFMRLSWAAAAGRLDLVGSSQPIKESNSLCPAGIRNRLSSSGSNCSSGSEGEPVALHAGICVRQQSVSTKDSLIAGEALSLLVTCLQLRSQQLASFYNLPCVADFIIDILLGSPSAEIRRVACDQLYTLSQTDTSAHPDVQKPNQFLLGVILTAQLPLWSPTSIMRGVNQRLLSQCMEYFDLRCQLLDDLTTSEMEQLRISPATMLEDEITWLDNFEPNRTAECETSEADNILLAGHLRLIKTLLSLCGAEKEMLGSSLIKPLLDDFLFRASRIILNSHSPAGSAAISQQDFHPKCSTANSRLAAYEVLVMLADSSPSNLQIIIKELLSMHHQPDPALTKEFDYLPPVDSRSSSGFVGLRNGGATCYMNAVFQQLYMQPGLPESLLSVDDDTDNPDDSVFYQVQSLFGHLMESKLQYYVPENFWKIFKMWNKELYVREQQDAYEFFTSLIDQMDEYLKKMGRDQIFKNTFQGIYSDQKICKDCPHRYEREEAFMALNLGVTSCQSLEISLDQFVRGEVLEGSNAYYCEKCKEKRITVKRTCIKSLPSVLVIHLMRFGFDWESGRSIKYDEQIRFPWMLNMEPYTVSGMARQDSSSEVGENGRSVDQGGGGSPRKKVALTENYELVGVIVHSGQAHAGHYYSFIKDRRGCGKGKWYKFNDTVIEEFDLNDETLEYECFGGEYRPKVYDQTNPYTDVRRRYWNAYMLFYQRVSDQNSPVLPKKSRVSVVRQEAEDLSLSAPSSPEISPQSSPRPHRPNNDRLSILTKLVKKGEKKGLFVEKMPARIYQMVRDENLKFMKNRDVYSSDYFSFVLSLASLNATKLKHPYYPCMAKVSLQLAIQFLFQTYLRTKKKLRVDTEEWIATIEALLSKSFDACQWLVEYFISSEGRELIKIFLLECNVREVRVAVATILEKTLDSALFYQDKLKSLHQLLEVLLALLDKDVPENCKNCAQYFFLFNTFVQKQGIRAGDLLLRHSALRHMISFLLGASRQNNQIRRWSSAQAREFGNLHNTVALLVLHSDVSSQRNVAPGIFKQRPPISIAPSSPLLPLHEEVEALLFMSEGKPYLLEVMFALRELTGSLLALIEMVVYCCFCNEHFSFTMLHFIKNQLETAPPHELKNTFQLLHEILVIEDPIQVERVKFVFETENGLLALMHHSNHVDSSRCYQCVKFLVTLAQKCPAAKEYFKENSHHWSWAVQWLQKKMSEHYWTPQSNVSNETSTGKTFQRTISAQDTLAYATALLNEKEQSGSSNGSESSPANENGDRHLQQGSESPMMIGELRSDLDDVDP
In short: as §1

USP25 = biological target: T2, USP25 (UniProt Q9UHP3)
T2 sequence (whole entry): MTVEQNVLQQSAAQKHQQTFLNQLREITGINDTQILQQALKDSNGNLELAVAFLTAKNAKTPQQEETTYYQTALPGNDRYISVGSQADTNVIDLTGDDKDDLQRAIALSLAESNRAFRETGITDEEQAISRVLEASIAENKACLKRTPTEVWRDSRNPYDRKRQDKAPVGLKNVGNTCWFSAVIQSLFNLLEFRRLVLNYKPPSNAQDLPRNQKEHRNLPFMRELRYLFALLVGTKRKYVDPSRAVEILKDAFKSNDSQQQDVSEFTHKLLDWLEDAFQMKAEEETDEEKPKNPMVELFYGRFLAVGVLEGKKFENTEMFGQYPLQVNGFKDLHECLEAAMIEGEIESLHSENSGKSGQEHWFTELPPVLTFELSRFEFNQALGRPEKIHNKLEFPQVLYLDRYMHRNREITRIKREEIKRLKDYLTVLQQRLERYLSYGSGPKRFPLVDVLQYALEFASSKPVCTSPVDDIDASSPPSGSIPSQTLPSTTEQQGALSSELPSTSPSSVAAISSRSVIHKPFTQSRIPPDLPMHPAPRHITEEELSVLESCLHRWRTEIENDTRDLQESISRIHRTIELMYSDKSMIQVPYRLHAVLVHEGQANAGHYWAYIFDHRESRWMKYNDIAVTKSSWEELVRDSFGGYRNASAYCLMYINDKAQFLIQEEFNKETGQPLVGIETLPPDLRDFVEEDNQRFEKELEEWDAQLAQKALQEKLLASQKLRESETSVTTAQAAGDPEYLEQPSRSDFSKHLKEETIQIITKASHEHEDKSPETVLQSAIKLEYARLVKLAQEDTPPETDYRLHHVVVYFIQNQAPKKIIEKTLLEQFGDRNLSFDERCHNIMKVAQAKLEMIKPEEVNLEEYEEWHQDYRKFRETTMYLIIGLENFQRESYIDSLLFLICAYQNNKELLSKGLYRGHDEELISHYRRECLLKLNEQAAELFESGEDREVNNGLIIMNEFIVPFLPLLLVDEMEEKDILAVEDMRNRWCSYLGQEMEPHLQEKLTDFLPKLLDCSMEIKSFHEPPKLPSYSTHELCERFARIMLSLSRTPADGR
In short: as §1

USP28 = biological target: T3, USP28 (UniProt Q96RU2)
T3 sequence (whole entry): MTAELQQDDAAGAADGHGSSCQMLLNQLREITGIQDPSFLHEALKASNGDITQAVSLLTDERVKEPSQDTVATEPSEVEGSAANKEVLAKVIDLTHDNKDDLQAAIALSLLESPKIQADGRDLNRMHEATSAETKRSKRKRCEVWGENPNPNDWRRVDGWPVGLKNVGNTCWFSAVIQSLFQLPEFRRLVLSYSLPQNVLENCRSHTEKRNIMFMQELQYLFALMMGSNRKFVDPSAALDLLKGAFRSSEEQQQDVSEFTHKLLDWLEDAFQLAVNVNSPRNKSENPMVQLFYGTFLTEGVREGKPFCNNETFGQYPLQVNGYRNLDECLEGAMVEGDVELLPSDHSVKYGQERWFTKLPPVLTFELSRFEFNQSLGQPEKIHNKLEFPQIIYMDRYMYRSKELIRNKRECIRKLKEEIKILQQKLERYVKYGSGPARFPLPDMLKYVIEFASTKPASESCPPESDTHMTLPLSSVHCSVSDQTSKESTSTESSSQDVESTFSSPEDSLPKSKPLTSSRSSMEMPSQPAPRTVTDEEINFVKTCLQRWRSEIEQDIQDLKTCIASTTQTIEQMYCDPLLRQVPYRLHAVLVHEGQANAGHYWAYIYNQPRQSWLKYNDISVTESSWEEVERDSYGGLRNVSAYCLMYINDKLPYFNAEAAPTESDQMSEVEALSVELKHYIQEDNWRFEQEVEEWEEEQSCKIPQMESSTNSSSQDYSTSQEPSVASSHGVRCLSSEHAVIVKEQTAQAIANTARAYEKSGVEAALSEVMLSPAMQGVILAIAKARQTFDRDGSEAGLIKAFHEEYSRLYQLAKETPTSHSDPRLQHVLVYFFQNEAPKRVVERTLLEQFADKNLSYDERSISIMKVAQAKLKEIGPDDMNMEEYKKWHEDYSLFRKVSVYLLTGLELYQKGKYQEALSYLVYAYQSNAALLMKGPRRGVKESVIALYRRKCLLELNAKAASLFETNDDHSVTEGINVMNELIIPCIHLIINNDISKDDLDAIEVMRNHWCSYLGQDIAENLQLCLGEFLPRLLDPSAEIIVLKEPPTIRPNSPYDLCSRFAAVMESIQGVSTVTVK
In short: as §1

Measured: log2 ratio of Biotin-Ahx-Ub-VS probe labelling

Cl.O=C(CCl)NC1(c2ncccn2)CCC1
inactive: USP19 0.0868 | USP24 0.06 | USP25 -0.18 | USP28 -0.0581
